Assay results reported in PubChem BioAssay (EPA / NIEHS).
Records with an inconclusive call do not appear. Activity calls are given as the source filed them. The calls were made as follows: active = hit-call score of the fitted dose curve at least 0.9, where 1 is the maximum; inconclusive = response in the unintended direction; inactive = score below 0.9.

The molecules below were run on xenobiotic metabolism (CYP1A1), CYP1A1 (gene 1543) (assay: CLD_CYP1A1_48hr: CellzDirect (CLD) Gene Expression Assay for xenobiotic metabolism (CYP1A1) at 48 hours (AID 2283705)).
Experimental: CLD_48hr is a cell-based, multiplexed-readout assay that uses hepatocyte, a human liver primary cell, with measurements taken at 48 hours after chemical dosing in a 96-well plate.CLD_CYP1A1_48hr is one of 16 assay component(s) measured or calculated from the CLD_48hr assay. It is designed to make measurements of mRNA induction, a form of inducible reporter, as detected with chemiluminescence signals by Quantitative Nuclease Protection Assay (qNPA) technology.Data from the assay component CLD_CYP1A1_48hr was analyzed at the endpoint, CLD_CYP1A1_48hr, in the positive analysis fitting direction relative to DMSO as the negative control and baseline of activity. Using a type of inducible reporter, gain-of-signal activity can be used to understand changes in the reporter gene as they relate to the gene CYP1A1. Furthermore, this assay endpoint can be referred to as a primary readout. To generalize the intended target to other relatable targets, this assay endpoint is annotated to the cyp intended target family, where subfamily is xenobiotic metabolism.
Human hepatocyte cultures were treated daily for two consecutive days with fresh dosing solutions containing appropriate concentrations of the 320 ToxCast chemicals (chemical identities were blinded to CellzDirect and other ToxCast collaborators), vehicle control (0.2% DMSO), and positive control inducers as summarized in Table 1. Due to the large number of treatment groups and chemicals examined, the ToxCast chemicals were divided into two groups (spanning two independent cultures of hepatocytes from separate donor preparations (Hu778: ToxCast plates 1 and 2; Hu776: ToxCast plates 3 and 4). Each preparation of human hepatocyte cultures was treated with respective vehicle control, medium only control, set of six positive controls/reference chemicals for the five hepatic receptor pathways, and a subset of eight of the ToxCast chemicals (indoxacarb, pyrithiobac-sodium, norflurazon, cyhalofop-butyl, methomyl, thiram, acetochlor, and propiconazole). These replicate data, coupled with internal replicates designed within the blinded ToxCast chemical library, provided additional data to evaluate interindividual differences between hepatocyte preparations and their potential impact on chemical profiles.Cell morphology and integrity were evaluated using phase-contrast microscopy as an indicator of hepatocyte cell health (Tyson & Green, 1987). Cultures for each treatment group (i.e., media, vehicle [0.2% DMSO], positive control inducers [multiple concentrations], and the ToxCast chemicals [multiple concentrations]) were observed and cell morphology was assessed relative to vehicle control cultures at each harvest time point (0, 6, 24, or 48 h). […] Images were evaluated at the conclusion of the study to assess changes in cell integrity and account for the effects of chemical exposure on uncharacteristic changes in concentration-dependent gene expression profiles. The results from these determinations of apparent cytotoxicity were annotated (yes/no) alongside the corresponding qNPA data for reference.At the conclusion of each treatment period, hepatocyte cultures (96-well) were washed with 1 volume of HBSS, lysed by addition of 25 ul ArrayPlate lysis buffer (HTG, Tucson, AZ), and 70 ul/well of Denaturation Oil, denatured by incubation at 95C for 10 min, and frozen at approximately -70C until analysis by nuclease protection assay (qNPA) (Roberts et al., 2007). For qNPA analysis, cell lysates were thawed at 50C for approximately 30 min, qNPA probes were added, and samples were incubated at 95C for 10 min to begin the detection process by denaturing the target RNA, dissociating the duplexes and secondary structure hybridization. At the conclusion of the hybridization period, S1 nuclease reagent was added to each sample to digest all nonprotected nucleotides at 50C for 60-90 min. […]
`COP(=O)(OC)SCn1c(=O)oc2cc(Cl)cnc21` was tested, and the outcome was “inactive”.
`Cc1nn(-c2cc(NS(C)(=O)=O)c(Cl)cc2Cl)c(=O)n1C(F)F` was tested, and the outcome was “inactive”.
`CCOP(=S)(OCC)Oc1ccc([N+](=O)[O-])cc1` was tested, and the AC50 was 3.61 µM (active).
In the case of `Cc1cc(C2CC2)nc(Nc2ccccc2)n1`, the outcome is reported as “inactive”.
In the case of `FC(F)C(F)(F)OCC(Cn1cncn1)c1ccc(Cl)cc1Cl` (stereo not given), the AC50 is reported as 8.06 µM (active).
With `CCCCOC(=O)[C@@H](C)Oc1ccc(Oc2ccc(C#N)cc2F)cc1` the outcome was “inactive”.
`N#CSCSC#N` was tested, and the AC50 was 7.26 µM (active).
For `COc1cccc(C(=O)NN(C(=O)c2cc(C)cc(C)c2)C(C)(C)C)c1C`, the AC50 was 10.1 µM (active).
With `C=C(C)[C@H]1Cc2c(ccc3c2O[C@@H]2COc4cc(OC)c(OC)cc4[C@@H]2C3=O)O1` the AC50 was 2 µM (active).
In the case of `CN(C)[C@@H]1C(=O)C(C(N)=O)=C(O)[C@@]2(O)C(=O)C3=C(O)c4c(O)cccc4[C@@](C)(O)[C@H]3[C@H](O)[C@@H]12`, the outcome is reported as “inactive”.
`Nc1nc(N)nc(NC2CC2)n1` was tested, and the AC50 was 11.6 µM (active).
With `O=[N+]([O-])c1cc(C(F)(F)F)c(Cl)c([N+](=O)[O-])c1Nc1ncc(C(F)(F)F)cc1Cl` the AC50 was 0.627 µM (active).
In the case of `COc1ccc(C(=CC(=O)N2CCOCC2)c2ccc(Cl)cc2)cc1OC`, the AC50 is reported as 4.77 µM (active).
In the case of `CCOC(=O)CC(SP(=O)(OC)OC)C(=O)OCC` (stereo not given), the outcome is reported as “inactive”.
With `CC(C)N(C(=O)SCC(Cl)=C(Cl)Cl)C(C)C` the outcome was “inactive”.
`CCOP(=O)(OCC)Oc1cc(C)nc(C(C)C)n1` was tested, and the outcome was “inactive”.
With `CSC1=N[C@@](C)(c2ccccc2)C(=O)N1Nc1ccccc1` the AC50 was 20 µM (active).
With `Nc1c(Cl)cc([N+](=O)[O-])cc1Cl` the AC50 was 4.01 µM (active).
For `CC(C1CC1)C(O)(Cn1cncn1)c1ccc(Cl)cc1` (stereo not given), the outcome was “inactive”.
For `CCNc1nc(Cl)nc(NC(C)(C)C#N)n1`, the outcome was “inactive”.
`CCOP(=S)(OCC)SCCSCC` was tested, and the AC50 was 20 µM (active).
In the case of `COP(=O)(OC)OC(Br)C(Cl)(Cl)Br` (stereo not given), the outcome is reported as “inactive”.
With `CC(C)=CC1C(C(=O)OCN2C(=O)C3=C(CCCC3)C2=O)C1(C)C` (stereo not given) the outcome was “inactive”.
`CCCOCC(=Nc1ccc(Cl)cc1C(F)(F)F)n1ccnc1` was tested, and the AC50 was 6.01 µM (active).
In the case of `CCc1cccc(C)c1N(C(=O)CCl)C(C)COC` (stereo not given), the AC50 is reported as 20 µM (active).
`CNC(=O)Oc1cccc2c1OC(C)(C)O2` was tested, and the outcome was “inactive”.
For `CC1=NNC(=O)N(/N=C/c2cccnc2)C1`, the AC50 was 3.97 µM (active).
`CSc1nc(NC(C)C)nc(NC(C)C)n1` was tested, and the AC50 was 20 µM (active).
`CCOP(=S)(Oc1cnc(C(C)(C)C)nc1)OC(C)C` (stereo not given) was tested, and the AC50 was 3.91 µM (active).
In the case of `CCOP(=S)(OCC)Oc1cc(C)nc(C(C)C)n1`, the AC50 is reported as 4.2 µM (active).
In the case of `C#CCC1=C(C)C(OC(=O)C2C(C=C(C)C)C2(C)C)CC1=O` (stereo not given), the AC50 is reported as 33 µM (active).
In the case of `CCCSP(=O)(OCC)Oc1ccc(Br)cc1Cl` (stereo not given), the outcome is reported as “inactive”.
`CON=C(C(=O)OC)c1ccccc1CON=C(C)c1cccc(C(F)(F)F)c1` was tested, and the AC50 was 20 µM (active).
For `CC(COc1ccc(Oc2ccccc2)cc1)Oc1ccccn1` (stereo not given), the outcome was “inactive”.
For `CCc1cnc(C2=NC(C)(C(C)C)C(=O)N2)c(C(=O)O)c1` (stereo not given), the outcome was “inactive”.
For `CNC(=O)ON=C(C)SC`, the outcome was “inactive”.
With `CC(C)[C@H](C(=O)O[C@H](C#N)c1cccc(Oc2ccccc2)c1)c1ccc(Cl)cc1` the AC50 was 20 µM (active).
`CCOP(=S)(OCC)Oc1ccc2c(C)c(Cl)c(=O)oc2c1` was tested, and the AC50 was 1.89 µM (active).
In the case of `CN(C)C(=O)Nc1cccc(C(F)(F)F)c1`, the AC50 is reported as 7.21 µM (active).
For `CNC(=O)ON=C(SC)C(=O)N(C)C`, the outcome was “inactive”.
